Sfp inh – Sfp phosphopantetheinyl transferase inhibition. Q9F4F7. 310,000 compounds, 3.5% hits. Potency, µM, inactives show largest response in the series, negative = inhibition, most hits filed as inhibitors. Biochemical Sfp PPTase activity, qHTS. AID 1490;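 also: the enzyme is Sfp with the accession as filed and its product quenches rhodamine fluorescence; 0% = enzyme reaction without inhibitor and -100% = no enzyme wells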
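Reaction rates are the 30-min fluorescence difference (ex 525, em 598 nm) in wells containing 15 nM Sfp, 5 uM rhodamine-CoA and 12.5 uM BHQ-2-YbbR at pH 7.6 with 10 mM MgCl2.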
ClpP mod – qHTS Assay for Activators of ClpP. AID 651965, 2013. 340,000 compounds, 1.9% hits. ATP-dependent Clp protease proteolytic subunit (Bacillus subtilis (strain 168)), P80244. Potency, µM (titrated, usually from 57.5 µM), inactives show top-dose activity change, negative = active. purified B. subtilis ClpP, FRET peptide cleavage, 20 min; active = well fitted falling curve with a large enough effect; inconclusive = small, poorly fitted or top-dose-only effect; inactive = no such curve, though single readings can be large or run the other way; also: the source files actives as falling curves though it sought activators and does not explain the sign; nearly all actives have a fitted effect of over 65% in size
Target sequence (P80244 whole entry, looked up): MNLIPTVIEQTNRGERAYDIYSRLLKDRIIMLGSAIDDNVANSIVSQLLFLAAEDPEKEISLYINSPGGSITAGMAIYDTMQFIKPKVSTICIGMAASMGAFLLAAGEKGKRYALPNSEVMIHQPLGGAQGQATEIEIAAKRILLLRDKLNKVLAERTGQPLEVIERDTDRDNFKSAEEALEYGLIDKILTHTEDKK
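FRET quenching reversal measured ClpP activation: 10 microg/mL B. subtilis ClpP at pH 8 with the FRET-FV decapeptide, read at 430 nm after 320 nm excitation. The 20-min minus 0-min signal was scaled between DMSO/no-enzyme wells and ADEP (5.8 microM final).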
RORg inh – inhibitors of mouse ROR gamma transcriptional activity; P51450; Drosophila S2 Gal4-RORgamma UAS-luciferase reporter, 20 h; Potency, µM (top dose mostly 53.6 µM), without a hit: at the top dose activity change, negative = inhibition, hits mostly inhibitors; 310,000 compounds, 5.4% hits; also: % is scaled to controls: 0 for no effect and ±100 for the full control effect; nearly all actives have a fitted effect of over 60% in size
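Drosophila Schneider cells stably carrying a metallothionein-driven Gal4 DBD–ROR gamma fusion and a UAS-Photinus luciferase reporter were exposed to compound for 1 hr, then induced with copper sulfate (700 uM final) for 20 hr at ambient temperature before luminescence reading.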
VP16 counter – Gal4-VP16 reporter inhibition counter-screen | Drosophila S2 Gal4-VP16 UAS-luciferase, luminescence, 20 h | Potency, µM (series often up to 53.6 µM), without a hit: top-dose activity, negative = inhibition, most hits filed as inhibitors | 310,000 compounds, 3.5% hits;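 also: Gal4-VP16 expression switched on by copper sulfate through the metallothionein promoter; % is scaled to controls: 0 for no effect and ±100 for the full control effect; nearly all actives have a fitted effect of over 50% in size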
PINK1 expr mod – modulators of PINK1 expression; 410,000 compounds, 0.2% hits; Potency, µM (titrated, usually from 76.6 µM), for inactives: at the highest dose activation (PINK1 increase), most hits filed as activators; PINK1 immunofluorescence, high-content cytometry, 24 h; active = well fitted activation curve with a large enough effect; inconclusive = small, poorly fitted or top-dose-only effect; cell line not stated here; also: % of control where 0% means no effect; nearly all actives have a fitted effect of over 65% in size
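Decision-based qHTS: stable cells, 24 h exposure to five compound concentrations, CCCP as control. Fixed cells stained for PINK1 plus nuclear, mitochondrial and cell markers, cytometer read.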
Epigenetic derep – epigenetic control regulation, reporter derepression; 280,000 compounds, 0.2% hits; murine LDR cells, GFP reporter derepression, 30 h; AID 1865; Potency, µM (titrated, usually from 53.9 µM), for the others: top-dose GFP activation, usual class: activators; also: % of control where 0% means no effect; nearly all actives have a fitted effect of over 60% in size
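Murine LDR cells carrying a silenced, genomically integrated CMV-driven GFP reporter were exposed to compound for 30 hours at 37 C. After PBS washes, GFP-positive cells (20–120 um objects) were counted by laser-scanning microplate cytometry.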
* marks the source's active call; other numbers are inactive results; ? = inconclusive; nt = not tested or not shown; [ ] = remark or other dose. Sampled rows, rich in hits. Any-hit rate of the full collection: about 8.1%. Unless noted, calls follow the shape of the dose curve; as a rule, active = well fitted curve in the direction sought with a large enough effect; inconclusive = small, poorly fitted or top-dose-only effect, or another doubt; inactive = no such curve, though single readings can be large; an effect the other way counts as inactive or inconclusive. Potency is read from the fitted curve at half-maximal effect.

SMILES | Sfp inh | ClpP mod | RORg inh | VP16 counter | PINK1 expr mod | Epigenetic derep
CC(/C=C/c1ccccc1F)=N\NC(=O)c1cccc(F)c1 | 19.0% | nt | 0.891µM* | 5.01µM* | 7.4% | 0.5%
O=C(COC(=O)CNC(=O)c1ccc(Br)cc1)Nc1nnc(-c2ccccc2)o1 | nt | 0.2% | nt | nt | -1.2% | nt
O=C(NCc1cccs1)C1CCN(C(=O)N2CCOc3ccccc32)CC1 | nt | -1.9% | nt | nt | -2.1% | 1.4%
COc1ccc(NC(=S)Nc2ccc3nsnc3c2)cc1 | 56.2µM* | 3.0% | 10µM* | 5.62µM* | 0.3% | -3.2%
Cc1nc2ccc3nc(NC(=O)C4COc5ccccc5O4)sc3c2s1 (stereo unspecified) | 13.9% | 13.3% | -0.6% | ? | 0.4% | 0.8%
CN(C)CCCO[C@H]1[C@@H]2OC(C)(C)O[C@@H]2O[C@@H]1[C@H](O)CO | 13.7% | nt | 0.7%[16.9 µM] | 1.2%[17 µM] | nt | -0.3%[16.9 µM]
CCOc1cc(CNc2cccc3ccccc23)cc(Br)c1OCC(=O)NC(C)(C)C | 17.3% | 8.91µM* | ? | 13.7% | 0.1%[38.3 µM] | 0.0%
O=C(NN=Cc1ccc(O)cc1)C(=O)NN=Cc1ccc(O)cc1 | nt | nt | nt | nt | 2.7% | nt
O=C1C=C(N2CCOCC2)C2(CCCCC2)O1 | -6.8% | nt | 11.2µM* | -26.7% | -2.4% | 1.1%
CCOC(=O)C(=O)NCC(c1cccnc1)N1CCN(c2ccccc2)CC1 (stereo unspecified) | nt | -0.7% | nt | nt | -0.2% | 2.5%
Cc1nc2sccn2c1CN1CCOc2ccc(CN3CCN(c4ccc(F)cc4)CC3)cc2C1 | nt | nt | nt | nt | 0.3% | nt
S=C(NC1CCCC1)N1CCN(C/C=C/c2ccccc2)CC1 | 12.2% | nt | ? | ? | -0.5% | 0.0%
O=c1cc(C(F)(F)F)oc2c1ccc1ccccc12 | 9.1% | ? | 0.5% | -1.8% | -3.1% | 2.4%
Cc1cc2nc3c(=O)n(CCc4ccccc4)c(=O)[nH]c3nc2cc1N | 7.94µM* | nt | ? | -1.7% | 17.1% | 0.1%
CCOC(=O)c1c(Nc2ccc(Cl)cc2)sc(/C=C2\C=Nc3ccccc32)c1O | 16.8% | 0.4% | 8.5% | 0.9% | 10µM* | 7.08µM*
O=C(Cn1cc2ccccc2n1)N1CCOc2ccc(C(O)C3CCCCC3)cc2C1 (stereo unspecified) | nt | nt | nt | nt | 2.5% | nt
COc1ccc2c(C)cc(N3CCN(c4ccc(F)cc4)CC3)nc2c1 | ? | 28.2µM* | 19.8% | 11.1% | nt | 3.1%
COc1ccc(NC(=O)C(CCSC)N2C(=O)c3ccccc3C2=O)cc1 (stereo unspecified) | 50.1µM* | -1.0% | -24.1% | -17.3% | -1.7% | -0.7%
CCN(C(=S)Nc1cccnc1)c1cccc2ccccc12 | 22.4µM* | 3.5% | -28.8% | 6.4% | -0.8% | 1.1%
CC(=O)c1ccc(OCC(O)CN2CCOCC2)cc1 (stereo unspecified) | 8.2% | 0.4% | -24.3% | 7.8% | 1.4% | 0.7%
COC(=O)c1sc(-c2ccccc2)cc1NC(=O)Nc1ccc(Cl)cc1 | nt | 17.8µM* | nt | nt | -0.2% | -8.1%
COc1ccccc1N1CCN(/N=C/c2cc(OC)c(O)c(OC)c2)CC1 | 39.8µM* | -2.8% | 20.0% | -8.4% | 0.3% | 1.5%
Cc1ccc(C(=O)NC(=S)N2CCN(c3ccc([N+](=O)[O-])cc3)CC2)cc1 | -18.9% | 1.7% | 0.708µM* | 1µM* | 7.5% | -3.0%
Cc1cc(N2CCOCC2)nc2ccccc12 | 18.9% | 25.1µM* | 23.0% | -2.8% | 0.9% | -1.0%
COc1ccc(/C=N/NC(=O)CSCC(=O)Nc2ccccc2)cc1OC | 7.6% | -9.5% | 14.9% | -4.7% | 7.9%[38.3 µM] | -2.0%
CC(=O)Nc1ccc2c(c1)C(=O)N(C1CCCCC1)C2=O | 9.5% | 25.1µM* | 5.6% | 4.3% | -0.2% | -0.2%
NS(=O)(=O)c1ccc(NC(=S)NCc2ccc3c(c2)OCO3)cc1 | 20µM* | -1.3% | 1.7% | 5.2% | 2.3% | -0.6%
CC(C(=O)NC1C=CS(=O)(=O)C1)N1C(=O)/C(=C/c2cccc(Cl)c2)SC1=S (stereo unspecified) | -7.5% | 0.2% | ? | -70.6% | -0.8% | nt

Screening results as filed in PubChem.
